Screens deposited in PubChem by several laboratories.
TAG inh – reduces triacylglycerol accumulation in H9c2 cells; inhibition, % at 12.5 µM; Nile Red lipid (TAG) fluorescence; cells loaded with 200 µM oleic acid; 230,000 tested, 0.66% active;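 active = pattern-corrected inhibition of lipid staining of at least 50% with the nuclear-stain viability signal not falling by more than 50%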;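 also: 0% = DMSO wells and 100% = triacsin C control wells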
CHT block – inhibitors of human choline transporter CHT; B-score at 10 µM; CHT-expressing cells, membrane potential dye, choline response; stronger effect = lower value; 310,000 tested, 0.86% active; Q9GZV3;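 active = B-score over 3 SD under the library average, and starting fluorescence ratio not unusually high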;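 also: choline stimulus applied at its EC90 after an EC20 pre-addition; B-score computed on integrated fluorescence ratio after choline addition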
Kir21 block – blocks the mouse Kir2.1 inward-rectifier potassium channel; B-score at 10 µM; 310,000 tested, 0.85% active; AID 1672; P35561; HEK293-Kir2.1, FluxOR thallium flux fluorescence; stronger effect = lower value;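 active = fluorescence ratio B-score at or below minus 3 SD of library scores, with starting-brightness B-score within 2 SD, cut at about -4.2 in these data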;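 also: channel flux triggered by added potassium and thallium sulfate stimulus; B-score of peak minus minimum fluorescence over baseline after thallium stimulus; more negative B-score means stronger Kir2.1 block with less thallium influx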
Target sequence (P35561 whole entry, looked up): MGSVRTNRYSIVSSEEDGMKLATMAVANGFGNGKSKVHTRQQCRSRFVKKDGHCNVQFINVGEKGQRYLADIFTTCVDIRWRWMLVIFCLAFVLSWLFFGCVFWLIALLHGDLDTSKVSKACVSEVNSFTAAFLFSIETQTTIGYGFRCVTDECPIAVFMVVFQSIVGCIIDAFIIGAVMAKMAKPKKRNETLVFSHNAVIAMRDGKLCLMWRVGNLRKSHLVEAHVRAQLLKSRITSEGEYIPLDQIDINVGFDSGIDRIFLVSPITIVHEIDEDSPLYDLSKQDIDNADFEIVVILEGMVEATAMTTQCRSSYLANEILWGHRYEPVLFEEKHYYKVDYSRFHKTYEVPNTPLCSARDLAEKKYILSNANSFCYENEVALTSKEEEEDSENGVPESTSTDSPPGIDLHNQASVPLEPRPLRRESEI
CHT PAM – allosteric activators of human choline transporter CHT. CHT-expressing cells, membrane potential dye, choline EC20; stronger effect = higher value; LV-AA mutant CHT in HEK293 cells. B-score at 10 µM. Q9GZV3. 310,000 tested, 0.49% active. AID 488977;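 active = initial fluorescence not abnormally high and integrated response B-score, plate-corrected, over 3 SD above library mean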
CHT act confirm – human CHT activation, confirmatory screen; shares compounds with CHT PAM; CHT-expressing cells, membrane potential dye fluorescence (FDSS); % of choline EC20–EC90 response window; HEK293 expressing CHT LV-AA mutant; choline added at its EC20; activation, % at 10 µM; 2,500 tested, 91% active;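 active = primary screen active, with duplicate mean activation above negative control mean plus 3 SD, cut at about 11% in these data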
HEK293 MP dye – activity in parental HEK293 cells lacking CHT; ratio readout change at 10 µM, hits read low; membrane potential dye fluorescence (FDSS); measured after EC20 choline addition; 2,500 tested, 62% active; AID 623908; shares compounds with CHT PAM;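 active = duplicate-averaged ratio beyond 3 SD from buffer wells, up or down, though filed actives are nearly all decreases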
The depositor's hits bear a star; i = inactive; . = not tested or not shown. Most compounds without a hit are left out; they make up all but 2% or so of the library.

SMILES	TAG inh	CHT block	Kir21 block	CHT PAM	CHT act confirm	HEK293 MP dye
Fc1ccc(C(c2nnnn2Cc2ccco2)N2CCN(C3CCCCC3)CC2)cc1 (configuration not stated)	21	i	-1.7	i	31*	i
O=c1cc(-c2cccc(Br)c2)oc2cccc(O)c12	.	i	0.26	i	.	.
Cn1c(SC/C=C/c2ccccc2)nnc1-c1cccs1	-63	i	-1.2	i	.	.
COc1ccc(C2=Nn3c([n+](C)c4ccccc43)SC2)cc1	6	i	2.2	11*	57*	-48*
CC(C)c1nc2oc3c(NCC4CCCO4)ncnc3c2c2c1CCC2 (configuration not stated)	9	i	-3.5	i	.	.
COc1ccc(Cl)cc1C(=O)NCCN(C)C	-20	i	0	i	.	.
COc1ccccc1N1CCN(CC(O)COCCOc2ccc(Br)cc2)CC1 (configuration not stated)	.	i	-1.6	i	.	.
CCCCCC(=O)N1C[C@@H](O)[C@H](n2cc(COC(=O)c3ccccc3)nn2)C[C@@H]1c1ccc(Cl)cc1	6	.	.	.	.	.
CC1CCN(Cc2cc(=O)oc3cc4c(cc23)CCCC4)CC1	-6	i	0.02	i	.	.
COc1cc(C(=O)N2CCN(c3ncnc4sc(C)c(C)c34)CC2)cc(OC)c1OC	.	i	0.3	i	.	.
COC(=O)c1ccc2c(c1)C(C)(C)C(/C=C/c1ccc(OC)c(OC)c1OC)=[N+]2C	125	i	-7.2*	6.5*	59*	-65*
CC1CCN(C(=O)CCc2nnc3ccc(NCCCN4CCCC4=O)nn23)CC1	.	i	0.31	i	.	.
Cc1cccn2c(=O)c(/C=C(\C#N)C(=O)NC3CCS(=O)(=O)C3)c(Oc3ccccc3Cl)nc12 (configuration not stated)	.	i	-0.38	i	8	-47*
CCOC(=O)c1c(C)[nH]c(C(=O)N2CCc3cc(OC)c(OC)cc3C2)c1C	-9	i	-0.56	i	.	.
O=[N+]([O-])c1ccc(CSc2nnc(Cc3ccccc3)n2-c2ccc(F)cc2)cc1	-17	i	-0.88	i	21*	i
Cc1ccc(-c2noc(CCC(=O)NCCN3CCOCC3)n2)cc1	23	i	0.04	i	.	.
COC(=O)C1=C(C)N(Cc2ccccc2)C(=NCc2ccccc2)N[C@H]1c1cccc(F)c1	92*	i	-8.8*	16*	40*	i
Cc1n(C)c2cc(Cl)ccc2[n+]1Cc1ccccc1	-10	i	-0.82	9.3*	65*	-44*
COc1ccc(OC)c(CNc2nc3ccccc3n2CCN2CCCCC2)c1	.	i	-3.2	i	34*	i
Cc1c(C)c2ccc(OCc3ccc(C(=O)O)o3)c(C)c2oc1=O	.	i	-2	7.8*	30*	-40*
Cc1nc(N2CCN(C)CC2)c2sc(=S)n(C)c2n1	.	i	1.2	i	33*	-50*
Cn1c(Cc2cccs2)nnc1SCC(=O)N1CCCc2ccccc21	-8	i	-0.05	i	.	.
O/N=C/c1cccc[n+]1CCCCCC[n+]1ccccc1/C=N/O	5	i	-4.3	6.4*	44*	-60*
CCOC(=O)c1c(C)[nH]c(C)c1S(=O)(=O)N(C)CC(=O)N(C)Cc1ccccc1	.	i	-1.4	i	.	.
Cc1nnc2sc(-c3cccc(NC(=O)c4cccnc4)c3)nn12	.	i	0	7.9*	35*	-49*
SMILES	TAG inh	CHT block	Kir21 block	CHT PAM	CHT act confirm	HEK293 MP dye
O=C(CSc1ncccn1)NCc1ccc2c(c1)OCO2	.	i	1	i	.	.
Brc1ccc(/C=N/Nc2nc3ccccc3o2)cc1	.	i	-0.14	i	.	.
CCC(CC)COC(=O)C(C#N)c1nc2ccccc2nc1N1CCN(CC)CC1 (configuration not stated)	.	i	0.96	i	32*	-37*
Cc1cc(C)n2nc(C(=O)N/N=C/c3ccc(Cl)cc3)nc2n1	-10	i	0.26	i	.	.
Cc1csc(NC(=O)C(C)N2C(=O)c3ccccc3S2(=O)=O)n1 (configuration not stated)	.	i	1.3	i	11*	i
Cc1nnc(SCC(=O)Nc2cc(C(F)(F)F)ccc2N2CCOCC2)o1	-14	i	0.89	i	.	.
CCN1C(=NCc2ccccc2)N[C@@H](c2ccccc2)[C@H](C(=O)OC)[C@H]1C	4	i	-2	6.9*	12*	i
C=CCOc1cccc(/C=N/NC(=O)CN(c2cc(Cl)ccc2OC)S(=O)(=O)c2ccc(C)c([N+](=O)[O-])c2)c1	.	i	-0.47	i	7	i
CC(C)(C)OC(=O)[C@H]1[C@H](c2ccc([N+](=O)[O-])cc2)C2(C(=O)c3ccccc3C2=O)C2c3ccccc3C=NN21 (some centres not stated)	.	i	-0.87	i	37*	i
C=CC[n+]1c(-c2ccccc2)csc1NC(C)(C)C	3	i	-1.2	i	.	.
CCN(CC)CCCNC(=O)c1cn(C)c2ccc(S(=O)(=O)N(C)C)cc2c1=O	-9	i	1	6.4*	55*	-35*
Cc1cc(-n2c(C)c3c(C)nnc(C)c3c2C)ccc1N	.	i	-0.59	6.7*	38*	-22*
Cc1ccc2nc3ccc(N4CCCCCCC4)nn3c(=O)c2c1	23	i	-1.6	i	.	.
COC(=O)[C@@H]1[C@@H](C)N(Cc2ccccc2)C(=O)N[C@H]1c1cccc(C(F)(F)F)c1	-12	i	-0.92	9.4*	-3	i
Cc1nn(Cc2c(Cl)cccc2Cl)c(C)c1NC(=O)c1cnn2c(C(F)F)cc(-c3ccccc3)nc12	1	i	1.7	i	.	.
Cc1cc(N/N=C/c2c[nH]c3ccccc23)c2ccccc2n1	15	i	0.93	i	.	.
COc1cc(CNC2CCCCCCC2)cc(Cl)c1OCC(N)=O	.	i	-0.99	i	.	.
CCN1C(N(C)CCc2cccs2)=N[C@@H](c2ccccc2)C(C(=O)OC)=C1C	-10	i	-2.1	13*	26*	i
c1ccc(-c2ccccc2OCCCN2CCCC2)cc1	.	i	-4.2*	i	2	i
COc1ccccc1CN(Cc1cc2c(C)ccc(C)c2[nH]c1=O)Cc1nnnn1Cc1ccco1	8	i	-0.13	6.4*	17*	i
Cc1nnc2ccc(N3CCN(c4ccccn4)CC3)nn12	18	i	1	7.2*	53*	-51*
COC(=O)C=CC(=NNc1ccccc1)c1ccccc1	4	.	.	.	.	.
CC(C)c1nnc(NC(=O)CSc2nnc(-c3ccco3)o2)s1	-3	i	-0.85	i	.	.
CN(Cc1ccc(F)cc1)C(=O)c1sccc1-c1ccccc1	-26	i	-7.8*	6.7*	37*	i
Cc1ccccc1OCC(=O)NCCS(=O)(=O)N1CCN(c2ccc(F)cc2)CC1	5	i	0.4	i	.	.
CCN(CC)c1ccc(/C=N/NC(=O)c2ccco2)cc1	.	i	-0.02	i	31*	i
